# The supplement of paper PMC4206467
# Test system: Perkinsus marinus PRA240
# Test: ATP content (proliferation) relative to DMSO control; higher = more parasite growth (less inhibition)
# Conditions: 20 µM; 4 days
# Description: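 Perkinsus marinus PRA240 trophozoites (2-5x10^6 cells/ml, 100 µl, 96-well) were exposed once to MMV Malaria Box compounds at 20 µM (0.1% DMSO) in triplicate. ATP content (ATPlite bioluminescence) was read at day 4 post-exposure and normalised to DMSO + cells control wells (100% activity). Compounds were identified by joining plate and well to the Malaria Box list.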
row,Compound,ATP content [%]
1,COc1cc(CNCCc2ccc(Cl)cc2)cc(OC)c1O,130
2,CCOc1c(Cl)cc(CNC(C)C(O)c2ccccc2)cc1OC (stereo not given),75.7
3,COc1ccc(CN2CCN(Cc3ccccc3)CC2)c(O)c1,194
4,O=C(CCc1ccco1)NC1CCN(CC2(c3ccc(Cl)cc3)CCC2)CC1,103
5,Oc1ccc(Br)cc1CN1CCN(Cc2cccc(F)c2)CC1,95.2
6,CN(N=O)C1=C(NC2CCCCC2)C(=O)c2ccccc2C1=O,45.9
7,Oc1ccc(Br)cc1CN1CCN(Cc2ccc(Cl)cc2)CC1,129
8,Oc1ccc(C(=C(Cl)Cl)c2ccc(O)cc2)cc1,137
9,CCOc1cc(CNC(C)C(O)c2ccccc2)cc(Cl)c1OCC (stereo not given),120
10,CCCCCCc1cc(O)c2c3c(c(=O)oc2c1)CCC(C)C3 (stereo not given),33.1
